From the supplement of paper PMC10037445
In all, about 2,900 compounds were measured (“NF-kB SEAP reporter activity, fold change vs agonist alone”: median about 0.99, highest 2% from about 2.6 on). The list comes from a sample in which the highest values are over-represented; it also holds similar structures and randomly drawn compounds.

How the values were obtained:
RAW-Dual [1] = experiment: NF-kB SEAP reporter activity, fold change vs agonist alone; higher = enhanced NF-kB activity
How it was run: (§1)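 Reporter activity is given as fold change relative to agonist-alone wells. To measure it, 50 nL of library stock was pin-tooled onto RAW-Dual macrophages (50,000 cells/well, DMEM, 384-well plates), a PRR agonist followed 1 h later, and cells stayed at 37 °C, 5% CO2. Twenty hours on, supernatant was assayed for IRF (QuantiLuc luminescence) and NF-κB (QuantiBlue, 620 nm absorbance), and wells under 70% of agonist-control IncuCyte confluency in both mask sets were marked cytotoxic.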

RAW-Dual [2] = experiment: NF-kB SEAP reporter activity, fold change vs agonist alone; cytotoxicity flag (confluency mask): not cytotoxic; higher = enhanced NF-kB activity
How it was run: as §1

RAW-Dual [3] = experiment: NF-kB SEAP reporter activity, fold change vs agonist alone; cytotoxicity flag (confluency mask): cytotoxic (confluency <70% of control); higher = enhanced NF-kB activity
How it was run: as §1

[4] = library stock concentration (final ~1000-fold dilution): 10 mM, cytotoxicity flag (confluency mask): not cytotoxic, agonist: Imiquimod (TLR7) […]
[5] = library stock concentration (final ~1000-fold dilution): 10 mM, cytotoxicity flag (confluency mask): not cytotoxic, agonist: MPLA (TLR4) […]
[6] = agonist: ODN 1826 (TLR9) 0.5 ug/mL
[7] = agonist: Pam2CSK4 (TLR2/6) 0.1 ug/mL
[8] = agonist: Pam3CSK4 (TLR2/1) 0.1 ug/mL

CCCCCCCCCCCCCCCCCC(=O)O
NF-kB SEAP reporter activity (RAW-Dual [1]; [4]): 0.96
NF-kB SEAP reporter activity (RAW-Dual [1]; [5]): 1.05

O=C(CCCCCCC(=O)NO)NO
NF-kB SEAP reporter activity (RAW-Dual [1]; [4]): 2.03
NF-kB SEAP reporter activity (RAW-Dual [1]; [5]): 2.57

CCCC(=O)Nc1cccc(NC(=O)c2ccccc2Br)c1 (library stock concentration (final ~1000-fold dilution): 10 mM)
NF-kB SEAP reporter activity (RAW-Dual [2]; agonist: LPS (TLR4) 0.1 ug/mL): 0.939
NF-kB SEAP reporter activity (RAW-Dual [2]; [6]): 0.996
NF-kB SEAP reporter activity (RAW-Dual [2]; [7]): 0.966
NF-kB SEAP reporter activity (RAW-Dual [2]; [8]): 1.15

CCc1ccc(NC(=O)Nc2ccccc2)cc1 (library stock concentration (final ~1000-fold dilution): 10 mM)
NF-kB SEAP reporter activity (RAW-Dual [2]; agonist: LPS (TLR4) 0.1 ug/mL): 1.12
NF-kB SEAP reporter activity (RAW-Dual [2]; [6]): 0.823
NF-kB SEAP reporter activity (RAW-Dual [2]; [7]): 0.702
NF-kB SEAP reporter activity (RAW-Dual [2]; [8]): 0.652

O=C(CCCCCCCC(=O)NCCO)NCCO (library stock concentration (final ~1000-fold dilution): 10 mM)
NF-kB SEAP reporter activity (RAW-Dual [2]; agonist: LPS (TLR4) 0.1 ug/mL): 1.2
NF-kB SEAP reporter activity (RAW-Dual [2]; [6]): 0.998
NF-kB SEAP reporter activity (RAW-Dual [2]; [7]): 0.991
NF-kB SEAP reporter activity (RAW-Dual [2]; [8]): 0.856

CCCC(=O)Nc1cccc(NC(=O)c2ccccc2Br)c1
NF-kB SEAP reporter activity (RAW-Dual [1]; [4]): 1.06
NF-kB SEAP reporter activity (RAW-Dual [1]; [5]): 0.952

O=C(CCCCCCC(=O)Nc1ccccc1)NO
NF-kB SEAP reporter activity (RAW-Dual [1]; library stock concentration (final ~1000-fold dilution): 10 mM, cytotoxicity flag (confluency mask): cytotoxic (confluency <70% of control), agonist: Imiquimod (TLR7) […]): 2.38
NF-kB SEAP reporter activity (RAW-Dual [1]; library stock concentration (final ~1000-fold dilution): 10 mM, cytotoxicity flag (confluency mask): cytotoxic (confluency <70% of control), agonist: MPLA (TLR4) […]): 2.6

CCCCCCCCCCCCCCCCCC(=O)O (library stock concentration (final ~1000-fold dilution): 10 mM)
NF-kB SEAP reporter activity (RAW-Dual [2]; agonist: LPS (TLR4) 0.1 ug/mL): 0.849
NF-kB SEAP reporter activity (RAW-Dual [2]; [6]): 1.02
NF-kB SEAP reporter activity (RAW-Dual [2]; [7]): 0.95
NF-kB SEAP reporter activity (RAW-Dual [2]; [8]): 1.17

O=C(CCCCCCCC(=O)NCCO)NCCO
NF-kB SEAP reporter activity (RAW-Dual [1]; [4]): 0.913
NF-kB SEAP reporter activity (RAW-Dual [1]; [5]): 1.03

O=C(CCCCCCC(=O)NO)NO (library stock concentration (final ~1000-fold dilution): 10 mM)
NF-kB SEAP reporter activity (RAW-Dual [2]; agonist: LPS (TLR4) 0.1 ug/mL): 3.77
NF-kB SEAP reporter activity (RAW-Dual [2]; [6]): 1.62
NF-kB SEAP reporter activity (RAW-Dual [2]; [7]): 0.78
NF-kB SEAP reporter activity (RAW-Dual [2]; [8]): 1.21

CCc1ccc(NC(=O)Nc2ccccc2)cc1
NF-kB SEAP reporter activity (RAW-Dual [1]; [4]): 0.892
NF-kB SEAP reporter activity (RAW-Dual [1]; [5]): 1.01

O=C(CCCCCCC(=O)Nc1ccccc1)NO (library stock concentration (final ~1000-fold dilution): 10 mM)
NF-kB SEAP reporter activity (RAW-Dual [3]; agonist: LPS (TLR4) 0.1 ug/mL): 6.47
NF-kB SEAP reporter activity (RAW-Dual [3]; [6]): 2.34
NF-kB SEAP reporter activity (RAW-Dual [3]; [7]): 0.808
NF-kB SEAP reporter activity (RAW-Dual [3]; [8]): 1.86

Br.COc1cc(Br)c(Nc2nc(-c3c(C)nc4ncccn34)cs2)c(Br)c1
NF-kB SEAP reporter activity (RAW-Dual [1]; [4]): 1.42
NF-kB SEAP reporter activity (RAW-Dual [1]; [5]): 2.42

Br.COc1cc(Br)c(Nc2nc(-c3c(C)nc4ncccn34)cs2)c(Br)c1 (library stock concentration (final ~1000-fold dilution): 10 mM)
NF-kB SEAP reporter activity (RAW-Dual [2]; agonist: LPS (TLR4) 0.1 ug/mL): 1.91
NF-kB SEAP reporter activity (RAW-Dual [2]; [6]): 1.96
NF-kB SEAP reporter activity (RAW-Dual [2]; [7]): 0.305
NF-kB SEAP reporter activity (RAW-Dual [2]; [8]): 0.861

Cl.O=C1CN2Cc3c(ccc(Cl)c3Cl)NC2=N1 (library stock concentration (final ~1000-fold dilution): 10 mM)
NF-kB SEAP reporter activity (RAW-Dual [2]; agonist: LPS (TLR4) 0.1 ug/mL): 0.887
NF-kB SEAP reporter activity (RAW-Dual [2]; [6]): 1.24
NF-kB SEAP reporter activity (RAW-Dual [2]; [7]): 0.872
NF-kB SEAP reporter activity (RAW-Dual [2]; [8]): 1.01

Cl.O=C1CN2Cc3c(ccc(Cl)c3Cl)NC2=N1
NF-kB SEAP reporter activity (RAW-Dual [1]; [4]): 1.34
NF-kB SEAP reporter activity (RAW-Dual [1]; [5]): 1.26

CC(C)CC(NP(=O)(O)OC1OC(C)C(O)C(O)C1O)C(=O)NC(Cc1c[nH]c2ccccc12)C(=O)O (stereo not given) (library stock concentration (final ~1000-fold dilution): 10 mM)
NF-kB SEAP reporter activity (RAW-Dual [2]; agonist: LPS (TLR4) 0.1 ug/mL): 1.04
NF-kB SEAP reporter activity (RAW-Dual [2]; [6]): 0.986
NF-kB SEAP reporter activity (RAW-Dual [2]; [7]): 1.05
NF-kB SEAP reporter activity (RAW-Dual [2]; [8]): 1.41

CC(C)CC(NP(=O)(O)OC1OC(C)C(O)C(O)C1O)C(=O)NC(Cc1c[nH]c2ccccc12)C(=O)O (stereo not given)
NF-kB SEAP reporter activity (RAW-Dual [1]; [4]): 0.973
NF-kB SEAP reporter activity (RAW-Dual [1]; [5]): 1.03

CCc1ccc(NC(=O)Nc2c[nH]c3ccccc23)cc1
NF-kB SEAP reporter activity (RAW-Dual [1]; library stock concentration (final ~1000-fold dilution): 1 mM, cytotoxicity flag (confluency mask): not cytotoxic, agonist: Imiquimod (TLR7) […]): 0.782
NF-kB SEAP reporter activity (RAW-Dual [1]; library stock concentration (final ~1000-fold dilution): 1 mM, cytotoxicity flag (confluency mask): not cytotoxic, agonist: MPLA (TLR4) […]): 0.736

CCc1ccc(NC(=O)Nc2c[nH]c3ccccc23)cc1 (library stock concentration (final ~1000-fold dilution): 1 mM)
NF-kB SEAP reporter activity (RAW-Dual [2]; agonist: LPS (TLR4) 0.1 ug/mL): 0.445
NF-kB SEAP reporter activity (RAW-Dual [2]; [6]): 0.702
NF-kB SEAP reporter activity (RAW-Dual [2]; [7]): 0.417
NF-kB SEAP reporter activity (RAW-Dual [2]; [8]): 0.365
